Experiment [1] in a line: growth inhibition, single agent and combos, cell-based, chromothripsis tumors, cisplatin or BGB combos (AID 1671450).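 Also: cells exposed to compound for four days; 0% = vehicle DMSO and 100% = cell killing by high DMSO.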 Particulars: HDN33 neuroblastoma cells, stronger effect = higher value.
The nature of experiment [2]: growth inhibition, single agents and combos, LFS_MB_1R, cell-based, cisplatin or BGB combos, synergistic combos for chromothripsis tumors (AID 1671452).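 Also: cells exposed for 96 hours before readout.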 Particulars: LFS_MB_1R medulloblastoma cells, stronger effect = higher value.
Experiment [3] in a line: growth inhibition, single agents and combos, HTB85, cell-based, BGB or cisplatin IC20 combos, synergistic combos for chromothripsis tumors (AID 1671453).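 Also: cells exposed for 96 hours before readout; 0% = vehicle DMSO and 100% = high DMSO killing control.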 The settings on record: HTB85 osteosarcoma cells, drug combinations, stronger effect = higher value.
Experiment [4] is described as follows: growth inhibition, single agents and combos, CRL2098, cell-based, BGB or cisplatin IC20 combos, synergistic combos for chromothripsis tumors (AID 1671454).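 Also: cells exposed for 96 h before readout; 0% = vehicle DMSO and 100% = killing by high DMSO.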 Particulars: CRL2098 osteosarcoma cells, drug combinations, stronger effect = higher value.
Experiment [5] in a line: growth inhibition, single agents and combos, HD-MB03, cell-based, BGB or cisplatin IC20 combos, synergistic combos for chromothripsis tumors (AID 1671455; in the data active = inhibition above about 83%;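 also: 0% = vehicle DMSO and 100% = high DMSO as cytotoxic control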). The settings on record: HD-MB03 medulloblastoma cells, stronger effect = higher value.
The nature of experiment [6]: growth inhibition, single agents and combos, UWB1.289, cell-based, BGB or cisplatin combos, synergistic combos for chromothripsis tumors (AID 1671456).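 Also: cells exposed to compound for four days; 0% = vehicle DMSO and 100% = killing by high DMSO.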 The settings on record: UWB1.289 ovarian carcinoma cells, stronger effect = higher value.
A short description of experiment [7]: growth inhibition, single agents and combos, LFS_MB_2R, cell-based, cisplatin combos, synergistic combos for chromothripsis tumors (AID 1671457).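 Also: cells exposed to compound for four days before readout.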 The settings on record: LFS_MB_2R medulloblastoma cells, stronger effect = higher value.
The nature of experiment [8]: growth inhibition, MDA-MB-436, cell-based, BGB or cisplatin combos, synergistic combos for chromothripsis tumors (AID 1671458; call rule not given here;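 also: cells exposed for 96 hours; 0% = vehicle DMSO and 100% = killing by high DMSO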). The settings on record: MDA-MB-436 breast carcinoma growth inhibition, drug combinations, stronger effect = higher value.
The nature of experiment [9]: UWB1.289_BRCA1 ovarian cancer growth, cell-based, BGB or cisplatin combinations (AID 1671459). The settings on record: UWB1.289 BRCA1 ovarian carcinoma, drug combinations, stronger effect = higher value.
A short description of experiment [10]: drug combination toxicity in non-malignant astrocytes – cell-based, BGB or cisplatin IC20 combos, cytotoxicity control for chromothriptic childhood tumor combination screen (AID 1671460).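 Also: cells exposed to compounds for 96 hours before viability readout; 0% = vehicle and 100% = killing control.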 Particulars: Human astrocytes, viability inhibition, drug combinations, at 0.5 µM, stronger effect = higher value.
Experiment [11] can be described thus: BT084 cell growth, single and combined drugs, ICGC_MB145, cisplatin and BGB IC40 combos (AID 1671461).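 Also: cells exposed to drugs for 96 hours; 0% = vehicle DMSO and 100% = high DMSO full killing control.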 The settings on record: BT084 medulloblastoma cells, drug combinations, stronger effect = higher value.
Experiment [12] is described as follows: RCMB18 cell growth, single agent and combined, cisplatin and BGB IC40 combos (AID 1671462).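 Also: cells exposed to compound for four days.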 The settings on record: RCMB18 medulloblastoma cells, stronger effect = higher value.
A short description of experiment [13]: CRL1545 cell growth, single agent and combined, cisplatin and BGB IC20 combos (AID 1671464).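 Also: cells exposed to compound for 96 hours before readout; 0% = vehicle DMSO and 100% = high DMSO killing control.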 The settings on record: CRL1545 osteosarcoma cells, stronger effect = higher value.
A short description of experiment [14]: chitosan synthesis blockers in C. neoformans – flow cytometry, Cibacron Brilliant Red staining (AID 1347148; call rule not given here;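 also: compound exposure lasted three days at 37 degrees C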). The settings on record: Cryptococcus neoformans chitosan, stronger effect = lower value; at 99.1 µM unless noted.
The nature of experiment [15]: rescue of PC12 cells from polyQ htt toxicity – LDH release (AID 1610). Particulars: PC12 mutant huntingtin toxicity, final LDH at 4 uM, stronger effect = lower value.
[16] abbreviates: measured here: with BGB IC20 combination, at 0.5 µM.
The mark [17] stands for this setting: measured here: with cisplatin IC20 combination, at 0.5 µM.
Where [18] appears, read: measured here: combination with cisplatin, at 0.5 µM.
[19] abbreviates: measured here: combination with cisplatin, at 5 µM.

Each structure is given as a SMILES string. Records with an inconclusive call do not appear. The source made the active and inactive calls. Rule as the data show it, unless noted: active = inhibition above about 80%; inactive = the rest.

On to `CCn1cc(C(=O)O)c(=O)c2cc(F)c(N3CCNCC3)cc21`, for which the inhibition is -0.689% in experiment [1] (BGB combo, at 5 µM); 12.2% (inactive) in [1] (at 0.5 µM); -11.9% in [1] (cisplatin combo, at 5 µM); 32.5% in experiment [1] (setting [16]); 3.81% in experiment [1] (setting [17]); -7.4% in experiment [1] (single agent, at 5 µM). Moreover, the inhibition in experiment [2] (at 0.5 µM) is 16.4% (inactive); in [2] (measured here: combination with BGB IC40, at 0.05 µM) it was -0.695%; in experiment [2] (setting [18]), 26.1%; in [2] (setting [19]), 22.9%; in experiment [3] (at 0.5 µM), -8.02% (inactive); in [3] (measured here: with BGB IC20, at 0.5 µM) it was -33.2%. Besides, the inhibition in experiment [3] (measured here: with BGB IC20, at 5 µM) was -19.1%; in experiment [3] (measured here: with cisplatin IC20, at 0.5 µM) it was 12.6%; in experiment [3] (measured here: with cisplatin IC20, at 5 µM), -7.29%; in experiment [3] (single agent, at 5 µM), 1.89%; in experiment [4] (at 0.5 µM), -43.9% (inactive); in [4] (measured here: combination with BGB at IC20, at 0.5 µM) it was -32.8%. Further, the inhibition was -33.5% in [4] (measured here: combination with cisplatin at IC20, at 0.5 µM); -1.96% (inactive) in [5] (at 0.5 µM); -6.97% in experiment [5] (measured here: combo with BGB at IC20, at 0.5 µM); 4.39% in [5] (measured here: combo with cisplatin at IC20, at 0.5 µM); 3.04% (inactive) in [6] (at 0.5 µM); -22.6% in [6] (measured here: inhibition with BGB combination, at 0.05 µM). Moreover, the inhibition was -1.67% in experiment [6] (measured here: inhibition with cisplatin combination, at 0.05 µM); -18.9% (inactive) in experiment [7] (at 0.5 µM); -13.2% in experiment [7] (setting [18]); -11.8% in [7] (setting [19]); -18.4% (inactive) in experiment [8] (at 0.5 µM); -12.8% in experiment [8] (measured here: BGB combination, at 0.5 µM). For the same compound, the inhibition in experiment [8] (measured here: BGB combination, at 5 µM) is -3.58%; in experiment [8] (measured here: cisplatin combination, at 0.5 µM), -41.9%; in experiment [8] (measured here: cisplatin combination, at 5 µM) it was -18.8%; in experiment [9] (BGB combination, concentration series, at 5 µM), -3.45%; in experiment [9] (at 0.5 µM) it was 2.01% (inactive); in experiment [9] (cisplatin combination, concentration series, at 5 µM), 12.5%. Moreover, the inhibition in experiment [10] was 5.02% (inactive); in experiment [10] (measured here: combo with BGB IC20), 10.6%; in [10] (measured here: combo with cisplatin IC20), -14.6%; in experiment [11] (at 0.5 µM), -27.2% (inactive); in experiment [11] (cisplatin combination, at 0.5 µM), -24.4%; in [11] (cisplatin combination, at 5 µM), -61.7%. The inhibition in experiment [11] (measured here: BGB IC40 combination 0.05 uM, at 0.05 µM) is -27.3%; in experiment [11] (single agent, at 5 µM) it was -32.3%; in [12] (at 0.5 µM), -5.94% (inactive); in experiment [12] (cisplatin combo, at 5 µM), -71.7%; in experiment [12] (measured here: BGB IC40 combination, at 0.05 µM) it was -15.2%; in experiment [12] (setting [18]), 20.7%. Besides, the inhibition is -42.9% in experiment [12] (single agent, at 5 µM); -19.2% (inactive) in [13] (at 0.5 µM); -33.4% in experiment [13] (setting [16]); -12.1% in experiment [13] (setting [17]); 20.3% in [13] (single agent, at 0.05 µM); 24% in experiment [13] (single agent, at 5 µM).

Consider `COc1cc2nc(N3CCN(C(=O)c4ccco4)CC3)nc(N)c2cc1OC`, for which, in experiment [14], the fold fluorescence was 6.39 [at 130.4 µM] (inactive).

Take `O=C1N=C(O)CN1/N=C/c1ccc(-c2ccc([N+](=O)[O-])cc2)o1`: the fold fluorescence in experiment [14] is 4.66 [at 159.1 µM] (inactive).

The compound `O=C(c1ccccc1)c1ccc2n1CCC2C(=O)O` (stereo unspecified) yielded a normalised LDH release in [15] of 0.828.

In experiment [15], `Nc1c2c(nc3ccccc13)CCCC2` displayed a normalised LDH release of 0.878.

The compound `CNC(=O)Oc1ccc2c(c1)[C@]1(C)CCN(C)[C@@H]1N2C` yielded a normalised LDH release in [15] of 0.859.

Take `COc1ccc2c(c1)c(CC(=O)O)c(C)n2C(=O)c1ccc(Cl)cc1`: the fold fluorescence in experiment [14] is 4.17 [at 139.7 µM] (inactive).

In the case of `NC(N)=NC(=O)c1nc(Cl)c(N)nc1N`, the fold fluorescence in experiment [14] was 7.16 [at 217.7 µM] (inactive).

The values above are taken from PubChem BioAssay.
